TDP1 inh = blocks human tyrosyl-DNA phosphodiesterase 1; Q9NUW8; recombinant TDP1, AlphaScreen DNA substrate cleavage; Potency, µM (series often up to 130 µM), for inactives: at the top dose activity change, negative = inhibition, hits mostly inhibitors; 0.28% of 350,000 active; AID 485290; further: on the % scale 0 is the no-effect control and ±100 the full control effect; nearly all actives have a fitted effect of over 40% in size
Target sequence (Q9NUW8 whole entry, looked up): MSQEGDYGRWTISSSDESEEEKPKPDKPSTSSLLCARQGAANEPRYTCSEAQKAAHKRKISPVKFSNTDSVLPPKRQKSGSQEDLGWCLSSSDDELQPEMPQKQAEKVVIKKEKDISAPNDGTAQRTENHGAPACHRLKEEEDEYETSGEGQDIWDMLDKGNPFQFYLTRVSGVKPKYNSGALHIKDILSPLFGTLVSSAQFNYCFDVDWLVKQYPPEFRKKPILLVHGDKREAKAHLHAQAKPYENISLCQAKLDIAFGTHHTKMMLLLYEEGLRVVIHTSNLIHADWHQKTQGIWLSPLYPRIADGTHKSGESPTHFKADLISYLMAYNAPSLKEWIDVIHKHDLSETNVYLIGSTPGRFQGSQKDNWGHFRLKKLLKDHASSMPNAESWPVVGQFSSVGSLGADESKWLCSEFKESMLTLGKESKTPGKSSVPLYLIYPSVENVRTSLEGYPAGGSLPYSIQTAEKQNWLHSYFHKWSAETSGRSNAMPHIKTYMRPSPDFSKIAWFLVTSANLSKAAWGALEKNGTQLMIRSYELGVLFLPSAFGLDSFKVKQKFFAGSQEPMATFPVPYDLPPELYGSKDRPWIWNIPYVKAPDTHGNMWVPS
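Here, a 5' biotin and 3' phosphotyrosine-FITC DNA oligonucleotide reports Tdp1 activity: intact substrate bridges AlphaScreen beads, while cleavage leaves a 3' phosphate and drops signal. All incubations at room temperature.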
ClpP mod = qHTS Assay for Activators of ClpP | Potency, µM (top dose mostly 57.5 µM), for inactives: top-dose activity change, negative = active | purified B. subtilis ClpP, FRET peptide cleavage, 20 min | 1.9% of 340,000 active | ATP-dependent Clp protease proteolytic subunit (Bacillus subtilis (strain 168)), P80244; active means well fitted falling curve with a large enough effect; inconclusive means small, poorly fitted or top-dose-only effect; inactive means no such curve, though single readings can be large or run the other way; further: the source files actives as falling curves though it sought activators and does not explain the sign; nearly all actives have a fitted effect of over 65% in size
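FRET quenching reversal measured ClpP activation: 10 microg/mL B. subtilis ClpP at pH 8 with the FRET-FV decapeptide, read at 430 nm after 320 nm excitation. The 20-min minus 0-min signal was scaled between DMSO/no-enzyme wells and ADEP (5.8 microM final).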
TDP1 cell CPT = growth inhibition of DT40 Tdp1-/-;hTDP1 cells with camptothecin (screen for TDP1 inhibitors) | AID 686979 | Potency, µM (top dose mostly 46.2 µM), for inactives: at the highest dose activity change, negative = growth inhibition, most hits filed as inhibitors | 12% of 420,000 active | chicken DT40 Tdp1-/-;hTDP1 cells + 20 nM CPT, ATP luminescence, 48 h; further: on the % scale 0 is the no-effect control and ±100 the full control effect; nearly all actives have a fitted effect of over 55% in size
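Chicken DT40 Tdp1-/- cells stably complemented with human TDP1 were seeded at 400 cells/well in medium containing 20 nM camptothecin, exposed to pin-transferred compounds, and grown at 37 °C for at least 48 hr. Viability was read as ATP luminescence.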
TDP1 cell noCPT = qHTS for Inhibitors of human tyrosyl-DNA phosphodiesterase 1 (TDP1): qHTS in cells in absence of CPT. DT40 Tdp1-/- hTDP1 cells, no CPT, ATP luminescence, 48 h. Potency, µM (titrated, usually from 46.2 µM), without a hit: at the top dose activity change, negative = growth inhibition, hits mostly inhibitors. 15% of 420,000 active. AID 686978, 2013; further: on the % scale 0 is the no-effect control and ±100 the full control effect; nearly all actives have a fitted effect of over 55% in size
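Stably hTDP1-transfected Tdp1-null chicken DT40 cells were treated with library compounds minus camptothecin and grown for at least 48 hr at 37 °C, after which cellular ATP was quantified by luminescence.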
* marks the source's active call; other numbers are inactive results; [ ] = remark or other dose. Most compounds without a hit are left out; they make up all but 17% or so of the library. Unless noted, the call rests on the fitted dose curve; in most records, active means well fitted curve in the direction sought with a large enough effect; inconclusive means small, poorly fitted or top-dose-only effect, or another doubt; inactive means no such curve, though single readings can be large; an effect the other way counts as inactive or inconclusive. Potency means the concentration at half of the fitted maximal effect.

What do the screens show for `CSCCC(NS(=O)(=O)c1ccc2c(c1)oc(=O)n2C)C(=O)N1CCN(c2cc(Cl)ccc2C)CC1` (stereo not drawn)?
TDP1 inh: 2.8%; ClpP mod: -1.3%; TDP1 cell CPT: inconclusive; TDP1 cell noCPT: 14.6µM*

How did CC(C(=O)O)c1ccc(N2Cc3ccccc3C2=O)cc1 (stereo not drawn) do in these assays?
TDP1 inh: 10.2%[56.1 µM]; ClpP mod: -7.0%; TDP1 cell CPT: inconclusive; TDP1 cell noCPT: inconclusive

What do the screens show for `Cc1ccccc1N(CC(=O)N/N=C/c1cc(Br)c(C)o1)S(C)(=O)=O`?
TDP1 inh: 8.1%; ClpP mod: -1.6%; TDP1 cell CPT: -10.9%; TDP1 cell noCPT: inconclusive

Results for Oc1c(CN2CCOCC2)ccc2ccccc12 ?
TDP1 inh: 7.7%; TDP1 cell CPT: inconclusive; TDP1 cell noCPT: inconclusive

How did Cc1nn(-c2ccccc2)c2sc(C(=O)NCCN3CCOCC3)cc12 do in these assays?
TDP1 inh: 7.6%; ClpP mod: 28.2µM*; TDP1 cell CPT: inconclusive; TDP1 cell noCPT: inconclusive

How did COCCN(C(=O)COC(=O)/C=C/c1ccc(SC)cc1)c1c(N)n(Cc2ccccc2)c(=O)[nH]c1=O do in these assays?
ClpP mod: 22.4µM*; TDP1 cell CPT: -19.5%; TDP1 cell noCPT: -4.2%

Results for COc1ccc2c(COC(=O)c3n[nH]c4ccccc34)cc(=O)oc2c1 ?
TDP1 inh: 4.9%; ClpP mod: 28.2µM*; TDP1 cell CPT: inconclusive; TDP1 cell noCPT: 20.6µM*

Results for N#Cc1nc(-c2ccccc2)cc(-c2ccccc2)n1 ?
ClpP mod: -12.0%; TDP1 cell CPT: inconclusive; TDP1 cell noCPT: inconclusive

How did CC[N+]1(CC(=O)c2cccs2)CCCCC1 do in these assays?
ClpP mod: 1.1%; TDP1 cell CPT: inconclusive; TDP1 cell noCPT: inconclusive

Results for O=C(Cn1c(=O)n(Cc2ccco2)c(=O)c2sc3ccccc3c21)Nc1ccc(F)cc1F ?
TDP1 inh: -1.3%; ClpP mod: inconclusive; TDP1 cell CPT: inconclusive; TDP1 cell noCPT: 10.3µM*

How did COC(=O)Nc1ccc(SCC(=O)c2cccc([N+](=O)[O-])c2)cc1 do in these assays?
TDP1 inh: 3.7%; ClpP mod: -0.8%; TDP1 cell CPT: inconclusive; TDP1 cell noCPT: 20.6µM*

How did Cc1noc(C)c1C(=O)NNc1cc(Cl)ccc1Cl do in these assays?
TDP1 inh: -19.2%; TDP1 cell CPT: 7.1%; TDP1 cell noCPT: -21.5%

What do the screens show for `Cc1ccc(OCCCC(=O)N(C)CC(=O)Nc2c(C)cccc2C)cc1`?
ClpP mod: -0.7%; TDP1 cell CPT: -9.4%; TDP1 cell noCPT: inconclusive

What do the screens show for `O=C(C=Cc1cccnc1)c1ccccc1`?
ClpP mod: -1.4%; TDP1 cell CPT: 5.8µM*; TDP1 cell noCPT: 5.8µM*

Results for COCCNc1nc(-c2ccccc2F)c2sc(-c3ccccc3)cc2n1 ?
ClpP mod: 31.6µM*; TDP1 cell CPT: 18.4µM*; TDP1 cell noCPT: inconclusive

What do the screens show for `CC1=Nc2cc(C(=O)NC3CCCCC3)ccc2Sc2ccc(Cl)cc21`?
TDP1 inh: 2.8%; ClpP mod: -1.1%; TDP1 cell CPT: 0.82µM*; TDP1 cell noCPT: 1.03µM*

What do the screens show for `O=C(N/N=C/c1ccc2c(c1)OCO2)c1cc(-c2ccncc2)nc2ccccc12`?
TDP1 inh: 2.6%; ClpP mod: 0.7%; TDP1 cell CPT: 3.66µM*; TDP1 cell noCPT: 4.11µM*

How did COc1cccc(-c2sc3ccc(OC)cc3c2-c2ccc(OCCN3CCOCC3)cc2)c1 do in these assays?
TDP1 inh: 5.0%; ClpP mod: inconclusive; TDP1 cell CPT: 16.4µM*; TDP1 cell noCPT: inconclusive

What do the screens show for `COc1ccc(NC(=O)c2cc3c(=O)n(Cc4cccnc4)ccc3nc2C)cc1Cl`?
TDP1 inh: 8.4%; ClpP mod: 21.4%; TDP1 cell CPT: -18.2%; TDP1 cell noCPT: -25.9%

How did Cc1ccc(/C=N/NC(=O)CNC(=O)c2cccc([N+](=O)[O-])c2C)o1 do in these assays?
TDP1 inh: 6.3%; ClpP mod: 1.8%; TDP1 cell CPT: -4.8%; TDP1 cell noCPT: -13.2%

What do the screens show for `Cc1oc2ncn(CC(C)C)c(=O)c2c1C(=O)NCc1cccc(Cl)c1`?
TDP1 inh: -2.1%; ClpP mod: -0.7%; TDP1 cell CPT: 16.4µM*; TDP1 cell noCPT: 16.4µM*

Results for O=C(Cn1c(=O)n(-c2ccccc2)c(=O)c2ccc(C(=O)NCc3ccc4c(c3)OCO4)cc21)Nc1ccc(Br)cc1F ?
TDP1 inh: -4.7%; ClpP mod: inconclusive; TDP1 cell CPT: inconclusive; TDP1 cell noCPT: 14.6µM*

How did CCOC(=O)C1CCCCN1Cc1nc(N2CCN(C(C)=O)CC2)c2ccccc2n1 (stereo not drawn) do in these assays?
TDP1 cell CPT: -5.5%[9.04 µM]; TDP1 cell noCPT: -28.3%

How did CCC(CC)C(=O)Nc1ccc2nc(SCC(=O)N3CCOCC3)sc2c1 do in these assays?
TDP1 inh: 4.7%; ClpP mod: -1.8%; TDP1 cell CPT: inconclusive; TDP1 cell noCPT: inconclusive

What do the screens show for `CC(=O)NCCNc1nc(-c2ccccc2Cl)nc2ccccc12`?
TDP1 inh: 10.9%[56.1 µM]; TDP1 cell CPT: inconclusive; TDP1 cell noCPT: inconclusive

What do the screens show for `C[C@@]12CC[C@@H]3c4ccc(O)cc4CC[C@H]3[C@H]1C[C@@H](O)[C@H]2O`?
TDP1 inh: -3.6%[21 µM]

What do the screens show for `CCCCNC(=O)C1CC(c2ccc(C(F)(F)F)cc2)=NO1` (stereo not drawn)?
TDP1 inh: 4.7%; ClpP mod: -1.1%; TDP1 cell CPT: 18.4µM*; TDP1 cell noCPT: 9.2µM*

What do the screens show for `CCc1ccc(N2CC(C(=O)Nc3ccc4c(c3)OCCO4)CC2=O)cc1` (stereo not drawn)?
TDP1 inh: -8.2%; TDP1 cell CPT: -1.4%; TDP1 cell noCPT: -13.0%

What do the screens show for `O=C(Nc1ccc(S(=O)(=O)N2CCCCC2)cc1)c1ccccc1Cl`?
TDP1 inh: 4.0%; ClpP mod: -1.5%; TDP1 cell CPT: inconclusive; TDP1 cell noCPT: 25.9µM*

How did COc1ccc(NCc2nnc(SCc3ccc(Cl)cc3)n2-c2ccccc2)cc1 do in these assays?
TDP1 inh: 4.2%; ClpP mod: -0.6%; TDP1 cell CPT: inconclusive; TDP1 cell noCPT: 18.4µM*

Results for COc1ccc(-c2nc(CS(=O)CC(=O)NCc3ccc(C)cc3)c(C)o2)cc1OC (stereo not drawn) ?
TDP1 inh: 4.9%; ClpP mod: 4.0%; TDP1 cell CPT: inconclusive; TDP1 cell noCPT: -3.7%

Source: PubChem BioAssay
